PubChem BioAssay AID1053173 (Broad Institute, 2014)
The whole screen tested about 1,500 compounds, of which about 390 (26%) were called active. The rule behind the calls is not given here. Not all results are given here. Potency and affinity values are given separately.

Molecular target: Histone-lysine N-methyltransferase NSD2 (Homo sapiens) (UniProt O96028)
Assay: NSD2 methyltransferase inhibitors, dose response, biochemical, AlphaScreen, cherry-picked samples (AID 1053173)
Conditions: NSD2 H4 peptide methylation, 120 min; series mostly up to 10 µM

Sequence of Histone-lysine N-methyltransferase NSD2 (Homo sapiens) (O96028 whole entry, looked up): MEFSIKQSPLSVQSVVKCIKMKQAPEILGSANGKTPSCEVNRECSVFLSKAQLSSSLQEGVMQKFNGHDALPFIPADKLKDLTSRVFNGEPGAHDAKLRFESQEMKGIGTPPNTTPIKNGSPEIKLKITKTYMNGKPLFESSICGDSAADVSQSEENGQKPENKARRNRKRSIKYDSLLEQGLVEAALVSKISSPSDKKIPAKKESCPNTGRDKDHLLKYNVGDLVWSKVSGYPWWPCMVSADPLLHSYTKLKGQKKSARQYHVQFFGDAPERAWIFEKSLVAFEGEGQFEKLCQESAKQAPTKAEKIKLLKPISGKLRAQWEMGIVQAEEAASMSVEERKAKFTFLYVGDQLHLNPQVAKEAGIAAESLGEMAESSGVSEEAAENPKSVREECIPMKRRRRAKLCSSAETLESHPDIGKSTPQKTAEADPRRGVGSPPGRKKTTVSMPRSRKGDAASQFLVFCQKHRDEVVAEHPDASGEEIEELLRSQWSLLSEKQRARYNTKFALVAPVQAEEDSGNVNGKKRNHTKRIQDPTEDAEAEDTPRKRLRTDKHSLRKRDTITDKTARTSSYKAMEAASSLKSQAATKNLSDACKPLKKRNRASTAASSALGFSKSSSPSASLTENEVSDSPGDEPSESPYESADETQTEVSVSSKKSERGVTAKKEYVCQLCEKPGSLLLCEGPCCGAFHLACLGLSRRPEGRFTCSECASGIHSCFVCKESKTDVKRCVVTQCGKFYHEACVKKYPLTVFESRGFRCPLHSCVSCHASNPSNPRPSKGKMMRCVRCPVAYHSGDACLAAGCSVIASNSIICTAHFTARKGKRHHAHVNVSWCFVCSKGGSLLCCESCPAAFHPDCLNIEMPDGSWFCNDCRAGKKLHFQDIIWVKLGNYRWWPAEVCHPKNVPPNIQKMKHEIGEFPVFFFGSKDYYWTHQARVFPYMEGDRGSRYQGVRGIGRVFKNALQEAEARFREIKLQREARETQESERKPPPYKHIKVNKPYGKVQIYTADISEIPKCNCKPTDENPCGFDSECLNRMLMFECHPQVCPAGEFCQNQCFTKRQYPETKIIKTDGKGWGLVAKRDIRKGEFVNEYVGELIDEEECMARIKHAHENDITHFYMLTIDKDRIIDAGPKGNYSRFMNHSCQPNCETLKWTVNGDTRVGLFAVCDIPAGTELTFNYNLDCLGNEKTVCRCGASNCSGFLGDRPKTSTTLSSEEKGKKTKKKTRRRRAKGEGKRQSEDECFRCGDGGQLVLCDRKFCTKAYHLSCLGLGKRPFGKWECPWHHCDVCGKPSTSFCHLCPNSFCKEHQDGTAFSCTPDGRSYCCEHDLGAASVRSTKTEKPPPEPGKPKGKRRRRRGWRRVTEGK

outcome, inactive:
O=C1/C(=C/c2ccccc2)CN(C(=O)CCN2CCOCC2)C/C1=C\c1ccccc1
O=Cc1ccc(OC(=O)C2CC(=O)N(c3ccc(F)cc3)C2)cc1 (centres undefined)
Cc1ccc(NC(=O)C[n+]2ccn(C3=C([O-])c4ccccc4C3=O)c2)cc1
Cc1c(C(=O)NC(C)C)oc2c1-c1[nH]ncc1CC2
O=C(Nc1nnc(SCc2ccc(F)cc2)s1)c1ccccn1
c1ccc(CN2CCN(c3nc(-c4ccccc4)nc(-n4ccnc4)n3)CC2)cc1
O=C1NC(NS(=O)(=O)c2ccccc2)(C(F)(F)F)C(=O)N1c1cccc(Cl)c1 (centres undefined)
CC(C)Sc1nnc([C@H](Cc2c[nH]c3ccccc23)NC(=O)OC(C)(C)C)o1
O=[N+]([O-])c1cccc(NC(=S)N2CCOCC2)c1
Cc1cc(C)nc(NS(=O)(=O)c2ccc(NC(=O)c3ccccc3Br)cc2)n1
CCOC(=O)c1cc(S(=O)(=O)Nc2ccc(OC)cc2OC)cn1C
O=S(=O)(Nc1cc(Sc2cccc3cccnc23)c(O)c2ccccc12)c1ccccc1
NS(=O)(=O)c1ccc(CNC(=O)CCCSc2ccccc2)cc1
CCNC(=O)Cc1ccc(NS(=O)(=O)c2ccc(F)cc2)cc1
O=C1NC2=C(CCc3ccccc32)C(c2ccccc2)N1 (centres undefined)
Cc1cccn2c(=O)c3cc(C(=O)NCCCn4ccnc4)n(C)c3nc12
CCOc1cc(C(=O)NCC(=O)N2CCC3(CC2)NCCc2[nH]cnc23)cc(OCC)c1OCC
O=[N+]([O-])c1ccc(N/N=C/c2cccs2)nc1
CCOc1ccc(N)cc1OC
CCN(CC)CCNC(=O)c1cccc(NC(=O)C(=O)c2cc(Br)ccc2NC(C)=O)c1
O=C(/C=C/c1ccc(Cl)cc1Cl)NCc1ccco1
CC1Cc2ccccc2N1C(=O)COc1cccc(-n2cnnn2)c1 (centres undefined)
COc1ccc(CNC(=O)CN(c2ccc(C)cc2)S(=O)(=O)c2c(C)noc2C)cc1
Cc1cc(F)c(F)c(C(=O)N2C(C)CCCC2C)c1Cl (centres undefined)
CC1(C)Cc2cccc(OCC(=O)O)c2O1
Cc1cc(=O)n(-c2ccc3ccccc3n2)[nH]1
COc1ccc2nc(NC(=O)CS(=O)(=O)c3ccc(C)cc3)sc2c1
COc1ccc(N2C(=O)C3C(C2=O)C(C(=O)c2ccc(Cl)cc2)N2CCCC32)cc1 (centres undefined)
COc1ccc(CCCc2n[nH]c(=S)n2C)cc1C
CCOc1ccc(NC(=O)CSc2nnc(C34CC5CC(CC(C5)C3)C4)n2C)cc1
CCN(CC)CCNC(=O)CN1C(=O)COc2ccc(S(=O)(=O)N3CCOCC3)cc21
Cc1ccc(Cl)cc1N1CCN(C(=O)c2ccc3nc[nH]c3c2)CC1
CCOc1ccc(NC(=O)CSc2nc3ccccc3c(=O)n2CCCC(=O)N2CCCC2)cc1
O=C(O)CN1C(=O)/C(=C/c2ccc(SCc3ccccc3)o2)SC1=S
O=C1Cc2ccccc2C(=O)N1c1ccccc1
Clc1ccc(C2=CSC3=Nc4cccc5cccc(c45)N23)cc1
CN1/C(=N\O)c2cccc3cccc1c23
Cc1nn(CC(=O)Nc2nnc(C(C)C)s2)c(=O)c2ccccc12
Cc1cccc(Nc2nnc(-c3ccc(N4CCOCC4)c([N+](=O)[O-])c3)c3ccccc23)c1
CC(C)(C)c1[nH]nc2c1C(c1ccoc1)C(C#N)=C(N)O2 (centres undefined)
Fc1ccc(CNc2nc(-c3cccnc3)nc3ccccc23)cc1
COC1=CC(=O)C(OC)=C(OC)C1=O
N#CCC(=O)c1sccc1-n1cccc1
CNC(=O)c1ccc(-c2cc(C(F)(F)F)nn2C)s1
O=C(O)c1ccc2c(c1)C(=O)N(c1cccc(C(=O)/C=C/c3ccccc3)c1)C2=O
Cc1[nH]n(-c2ccccc2)c(=O)c1C(c1ccc(C(=O)O)cc1)c1c(C)[nH]n(-c2ccccc2)c1=O
Cc1ccnc(-n2c(CCN3C(=O)c4ccccc4C3=O)nc3ccccc3c2=O)c1
CC1CCCCN1C(=O)CCNC(=O)Cn1cnc2ccccc2c1=O (centres undefined)
CCN(CC)C(=O)C1CCCN(Cc2ccc(OC)c(C)c2C)C1 (centres undefined)
Cc1cc2nn(-c3cccc4ccccc34)nc2cc1NC(=O)c1cccs1
COc1ccc(-c2nn(-c3ccccc3)cc2C(=O)Nc2ccc(C(=O)O)cc2)cc1
CC(=NO)c1cc(Br)c2cccc3c2c1CC3
Cc1ccc(/C=C2/SC(=O)NC2=S)o1
CC1(C)C2CCC1(C)C(OC(=O)CSc1nc(N)cc(=O)[nH]1)C2 (centres undefined)
Cc1c(C(=O)c2no[n+]([O-])c2C(=O)c2cnn(C)c2C)cnn1C
CCOc1ccc(NC(=O)CN(c2cccc(C(F)(F)F)c2)S(C)(=O)=O)cc1
COc1ccc(Nc2oc(COc3ccccc3OC)nc2C#N)cc1
COc1ccc(NC2=CC(c3cccc(OC)c3)N(c3ccc(OC)cc3)C2=O)cc1 (centres undefined)
COc1ccc(N/C=C2\CCc3ccccc3C2=O)cc1
c1coc(CNCCCN2CCOCC2)c1
O=C(CN1CCC(C(=O)c2ccc3c(c2)OCCO3)CC1)NCc1ccccc1
COc1cccc(CN(C)C(=O)c2cc(COc3c(F)cccc3F)on2)c1
Cc1ccccc1Nc1nc(N)nc(CSc2nnc3sc4ccccc4n23)n1
COc1cc2sc(C)nc2c2ccccc12
Cc1ccc(Cn2c(SCC(=O)N3CC(=O)Nc4ccccc43)nc3ccccc3c2=O)cc1
CCN1CCN(c2ncnc3scc(-c4ccc(OC)cc4)c23)CC1
O=C(O)C1CC(c2ccccc2F)=NO1 (centres undefined)
Cc1cc(C)cc(-n2c(C)nc3cc(C(=O)O)ccc32)c1
O=C(CSc1ccc(Cl)cc1)Nc1cc(-c2nc3ncccc3o2)ccc1Cl
COCCCNC1=C(Cl)C(=O)c2ccccc2C1=O
CC(C)(C)CN1CCNC(=O)C1CC(=O)N1CCC(C(=O)N2CCOCC2)CC1 (centres undefined)
CCOc1ccccc1/C=N/NC(=O)c1nnn(-c2nonc2N)c1CN1CCC(C)CC1
CNc1ccc(Br)cc(C(=O)/C=C/c2cccc(OC)c2OC)c1=O
COc1cc(/C=C/c2cccc[n+]2C)ccc1OCC(=O)Nc1ccccc1C
CC(C)(C)c1cc(C(=O)N/N=C/c2ccncc2)n[nH]1
CC(=O)c1ccc(NC(=S)Nc2cccc3cnccc23)cc1
COC(=O)c1c(NC(=O)C(C)C)sc(C(=O)N2CCOCC2)c1C
Cc1ccccc1NC(=S)Nc1cccc2cnccc12
COc1ccc(NC(=S)Nc2cccc3cnccc23)cc1
CN(C)CCC(=O)N1C/C(=C/c2ccccc2)C(=O)/C(=C\c2ccccc2)C1
Cn1ncc(Cl)c1C(=O)Nc1cc(C(F)(F)F)ccc1F
COc1ccc(/C=C2/C(=O)N(c3c(F)c(F)c(F)c(F)c3F)N=C2C)cc1
O=C(COc1ccc(S(=O)(=O)N2CCCC2)cc1)Nc1ccc(F)cc1
O=C(O)CC(C(=O)O)N1C(=O)/C(=C/c2ccc(-c3nc4ccccc4s3)o2)SC1=S (centres undefined)
O=C(O)COc1ccc(/C=C/C(=O)c2ccc3ccccc3c2)cc1
O=C(CNC(=O)c1ccccc1)Oc1ccc([N+](=O)[O-])cc1
C=CCC1CCCCC1=C(C#N)c1ccccc1 (centres undefined)
NC1=NC(=Nc2ccc(Br)cc2)c2ccccc21
CC(=O)Nc1ccc(S(=O)(=O)/N=C2/NC(=O)/C(=C\c3ccco3)S2)cc1
Cc1[nH][nH]c(=O)c1C(c1c(C)[nH][nH]c1=O)c1cn(C)c2ccccc12
Cc1[nH][nH]c(=O)c1C(c1ccc(-c2ccc(Cl)c(C(=O)O)c2)o1)c1c(C)[nH][nH]c1=O
COc1ccc2c(c1)Cc1sc(NC(=O)c3cccnc3)nc1-2
Cc1ccc(N2CN=c3s/c(=C\c4ccccn4)c(=O)n3C2)cc1
COc1ccc(C=C(c2nc3ccccc3s2)c2nc3ccccc3s2)cc1O
Cc1c(-c2cccc(Cl)c2)nc2ccccc2c1C(=O)OC/C(O)=C(\C#N)c1nc2ccccc2[nH]1
O=C(NC1CCCc2ccccc21)c1ccccc1OC(F)F (centres undefined)
O=C1Nc2ccc(S(=O)(=O)NCc3ccco3)c3cccc1c23
COc1ccc(NC2CCCN(C(=O)c3ccccc3N3CCOCC3)C2)cc1OC (centres undefined)
Cn1c(NNC(=O)c2c(F)cccc2F)cc(=O)n(C)c1=O
Cc1[nH][nH]c(=O)c1C(c1ccc(-c2ccccc2C(=O)O)o1)c1c(C)[nH][nH]c1=O
Nc1nonc1-c1nc2ccccc2n1CC(=O)N/N=C/c1ccc(-c2ccccc2C(=O)O)o1
O=C(CSc1n[nH]c(-c2ccncc2)n1)Nc1ccc(Cl)c(Cl)c1
Cc1nnc(N/N=C\c2ccc(-c3cccc(C(=O)O)c3)o2)n1N
Cc1ccc(-c2ccc(/C=N/NC(=O)CN3CCOCC3)o2)cc1[N+](=O)[O-]
O=C(CCN1CCOCC1)NCC1COc2ccccc2O1 (centres undefined)
COc1cc(CC(=O)NCC2COc3ccccc3O2)cc(OC)c1OC (centres undefined)
COc1cc(C(=O)NC2CCCc3ccccc32)cc(OC)c1OC (centres undefined)
CN(C)/C=C1\C=C2C(=O)c3ccccc3N2C1=O
Cc1c(C)c2cc(Cl)c(O)c(CN(C)C)c2oc1=O
